Hit rate of the full screen: of about 330,000 compounds, about 1,900 (0.58%) were called active. Another 4% or so got no clear call; they are omitted. These entries were drawn from the full list. Results with a measured potency or affinity are listed apart. Unmarked numbers belong to inactive results. No stated cut-off is given here; in the data, inconclusive means inhibition above about 70% without an active follow-up result; inactive means below that.

A word on the inhibition: it is the drop in the measured response relative to a control, in per cent.

The nature of the test: M. tuberculosis growth inhibition, HTS (AID 449762).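 Further: bacterial growth assessed after seven days of incubation.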 Conditions: M. tuberculosis H37Rv growth inhibition, 7H9 media; at 25 µM; stronger effect = higher value.
With `Cc1ccc2nc(-c3ccc(NS(C)(=O)=O)cc3)cc(-c3ccccc3)c2c1`, the inhibition is 0.07%.
Regarding `Clc1ccc2nc(-c3ccncc3)cc(-c3ccccc3)c2c1`, the inhibition is 3.77%.
With `COc1ccc(S(=O)(=O)N2CCN(C(=O)c3ccco3)CC2)cc1C(C)(C)C`, the inhibition is -13.2%.
Turning to `Cc1cccc(Sc2ccc([N+](=O)[O-])cc2[N+](=O)[O-])n1`, the inhibition is 19.9%.
With `Cc1cc(C)nc(Sc2ccc([N+](=O)[O-])cc2[N+](=O)[O-])n1`, the inhibition was 0.29%.
For the compound `COc1ccc(OC)c(N/C(C)=C/C(=O)c2ccc(C)o2)c1`, the inhibition was 5.43%.
Regarding `C/C(=C\C(=O)c1ccc(C)o1)Nc1ccc(C(=O)O)cc1C`, the inhibition was -5.52%.
With `Cc1nc2sccn2c1-c1csc(NCc2ccccc2)n1` the figure was 54.7%; with `Cc1ccn2c(-c3csc(NCc4ccco4)n3)c(C)nc2c1`, 7.31%.
Then `O=C(COC(=O)CCN1C(=O)c2ccccc2C1=O)Nc1ccccc1[N+](=O)[O-]`, with -0.89%; and `O=C(Nc1ccccc1)C1C2/C=C\CCCCC21` (configuration not stated), with 5.24%; and `Cc1ccc(NC(=O)C2C3/C=C\CCCCC32)cc1` (configuration not stated), with -6.56%.
In the case of `Cc1cc(F)ccc1S(=O)(=O)N1CCCOC1CNC(=O)C(=O)NC1CCCCC1` (configuration not stated), the inhibition is -6.82%.
Then `CCOC(=O)N1CCN(c2c(NCCCN3CCCCCC3)c(=O)c2=O)CC1`, with 1.01%; and `CCOC(=O)/C(=N/Nc1ccccc1OC)N1CCCc2ccccc21`, with 0.45%.
Turning to `CCOC(=O)/C(=N/Nc1ccccc1)N1CCCc2ccccc21`, the inhibition is 0.18%.
With `Cc1ccc(S(=O)(=O)Cc2sc3ccccc3[n+]2C)cc1`, the inhibition is -1.05%.
Then `COc1ccc(NC(=O)C(CC(=O)O)Cc2ccccc2)cc1` (configuration not stated), with -9.83%; and `Cc1ccc(SCCNC(=O)/C=C/c2ccc(Cl)cc2)cc1`, with -7.24%; and `Cc1nc(S/C(=C/c2ccc(-c3ccc(C(=O)O)cc3)o2)C(=O)O)n[nH]1`, with -0.51%.
In the case of `CC(=O)c1ccc(-c2ccc(/C=C(/Sc3n[nH]c(C)n3)C(=O)O)o2)cc1`, the inhibition was -2.81%.
Consider `CCCN1CCN(C(=O)c2ccc(CS(=O)c3ccc(Cl)cc3)o2)CC1` (configuration not stated), for which the inhibition is -5.84%.
On to `Cc1ccc(C(=O)N(c2ccccn2)C(C)c2ccco2)cc1C` (configuration not stated), for which the inhibition was 6.78%.
Consider `Cc1ccc(Nc2nc(CSc3n[nH]c(N)n3)cs2)cc1`, for which the inhibition was 0.79%.
Regarding `c1ccc(-c2nc(CSc3nnc(-c4cccs4)o3)cs2)cc1`, the inhibition is 3.49%.
As to `CCc1ccc(NC(=O)C(NS(=O)(=O)c2ccc3c(c2)CCN3C(C)=O)C(C)C)cc1` (configuration not stated), the inhibition was 0.33%.
As to `Cc1ccc(Nc2nc(N)c3ccccc3n2)cc1Cl`, the inhibition was 11.2%.
With `CCN(CC)c1nc(Nc2ccc([N+](=O)[O-])cc2)nc(N(CC)CC)n1` the figure was 6%.
In the case of `Cc1ccc(NC(=O)c2ccsc2)cc1NS(C)(=O)=O`, the inhibition is -6.89%.
On to `C=CCc1c(C)nc(C)nc1N/N=C/c1ccc([N+](=O)[O-])cc1`, for which the inhibition was -6.42%.
`CN1CCN(C(=O)CCn2c(=O)c3cccn3c3cccnc32)CC1`: the inhibition was 6.95%.
With `O=C(Cn1c(=O)c2cccn2c2cccnc21)N1CCN(c2ccc(Cl)cc2)CC1`, the inhibition was 0.96%.
Turning to `Cc1ccc(CN2CCC(c3nc4ccc(Cl)cc4[nH]3)CC2)cc1`, the inhibition was 2.51%.
With `Cc1cc2nc(C3CCN(Cc4nnnn4Cc4ccccc4)CC3)[nH]c2cc1C` the figure was 34%; with `CC(=O)Nc1ccc(SCC(=O)Nc2sccc2C#N)cc1`, -2.99%.
In the case of `O=C(OCC(=O)c1c[nH]c2ccccc12)c1cncc(Br)c1`, the inhibition is -0.17%.
In the case of `O=C(OCC(=O)c1c[nH]c2ccccc12)c1ccc(Br)o1`, the inhibition was 5.56%.
Turning to `CCOC(=O)c1c(NC(=O)c2ccccc2C(=O)O)sc2c1CCC2`, the inhibition was -2.86%.
Take `CCOC(=O)c1c(NC(=O)c2ccccc2C(=O)O)sc2c1CCCC2`: the inhibition was -6.92%.
Turning to `CCN1CCN(CC(O)COc2ccc(C)c(C)c2)CC1` (configuration not stated), the inhibition was 4.44%.
Regarding `COC(=O)c1sccc1NC(=O)c1ccccc1C(=O)O`, the inhibition is 1.76%.
As to `CCn1nc(NC(=O)c2ccncc2)c2cc3ccc(C)cc3nc21`, the inhibition was 4.05%.
On to `CCn1nc(NC(=O)c2ccncc2)c2cc3ccccc3nc21`, for which the inhibition was 2.23%.
Regarding `O=C(Nc1ccccc1C(=O)O)c1cc(S(=O)(=O)N2CCCCC2)c(Cl)cc1Cl`, the inhibition was -1.16%.
Turning to `CCn1c2ccc(CC(=O)O)cc2c2cc(CC(=O)O)ccc21`, the inhibition was -11.4%.
Regarding `COc1ccc(NC(=O)CN2CCN(CC(=O)Nc3ccccc3F)CC2)c(OC)c1`, the inhibition is -3.25%.
Regarding `Cc1ccc(NC(=O)c2nc[nH]c2C(=O)NCCCNC(=O)c2[nH]cnc2C(=O)Nc2ccc(C)cc2)cc1`, the inhibition was 5.52%.
On to `c1ccc(Nc2ccc(-n3ccnc3)nn2)cc1`, for which the inhibition was -2%.
On to `Cc1ccc(Nc2ccc(-n3ccnc3)nn2)cc1C`, for which the inhibition is -0.37%.
On to `COCc1cc(=O)[nH]c(/N=C(\N)Nc2ccc(C)cc2)n1`, for which the inhibition is -14.4%.
With `Cc1nn(C)c(C)c1Nc1ccc(N2C(=O)C3C4C=CC(C4)C3C2=O)cc1[N+](=O)[O-]` (configuration not stated) the figure was 10.1%.
As to `CCCn1nnnc1SCC(=O)N1C(C)CCCC1C` (configuration not stated), the inhibition is 5.01%.
Then `COc1ccc(C(OCC(O)CNCCc2ccccc2)c2ccc(OC)cc2)cc1` (configuration not stated), with 19.9%; and `COc1ccccc1COCC(O)CNCCc1ccc(C(F)(F)F)cc1` (configuration not stated), with 1.34%.
Then `O=C(O)CCn1nnc(-c2ccccc2)n1`, with -0.81%; and `COc1ccc(OCC(=O)N(Cc2ccco2)C2CCS(=O)(=O)C2)cc1` (configuration not stated), with 3.83%; and `Cc1ccc(S(=O)(=O)N2CCCCC2)cc1NC(=O)C1CCC1`, with 0.72%.
For `Cc1ccc(-c2nc3ccsc3c(=O)[nH]2)cc1`, the inhibition was 5.58%.
With `Cc1ccc(-c2nc3ccccc3c(=O)o2)cc1` the figure was 12.5%; with `C=CCN1C(=O)/C(=C/c2cccs2)S/C1=N\S(=O)(=O)c1ccc(F)cc1`, 0.38%.
With `COc1ccc(NC(=O)CCNC(=O)C2CCN(S(=O)(=O)c3ccc(OC)cc3)CC2)cc1`, the inhibition was 10.1%.
Then `O=C(COc1cc(O)c2c(=O)cc(-c3ccccc3)oc2c1)c1ccccc1`, with -3.97%.
For the compound `CC(C)(C)OC(=O)COc1cc(O)c2c(=O)cc(-c3ccccc3)oc2c1`, the inhibition was 39.4%.
In the case of `CSc1nnc(-c2cc(Br)ccc2N=Cc2c(C)[nH]n(-c3ccccc3)c2=O)c(=O)[nH]1`, the inhibition is 4.16%.
As for `O=[N+]([O-])c1c(Nc2ccccc2O)cc(N2CCOCC2)c2nonc12`, the inhibition is 0.81%.
With `CCOC(=O)C1CCCN(S(=O)(=O)c2ccc(-c3cc(C)no3)s2)C1` (configuration not stated), the inhibition was 3.93%.
`CCO[C@H]1OC(C(=O)NCc2nc3ccccc3[nH]2)=C[C@@H](c2ccccc2)[C@@H]1CCCO`: the inhibition is -4.83%.
With `CCO[C@@H]1OC(C(=O)NCc2nc3ccccc3[nH]2)=C[C@H](c2ccccc2)[C@H]1CCCO` the figure was 10.6%; with `Cc1ccc(C)n1CCN1CCN(C(=O)CSc2nc3ccccc3nc2N2CCOCC2)CC1`, 5.46%; with `O=C(CSc1nc2ccccc2nc1N1CCCCC1)N1CCN(c2ccccc2)CC1`, -7.86%.
For the compound `COc1ccc2[nH]c(=O)c(CN(CC3CCCO3)S(=O)(=O)c3ccccc3)cc2c1` (configuration not stated), the inhibition is 2.57%.
In the case of `Cc1ccccc1OCC(=O)NNC(=O)C1CCCCC1C(=O)O` (configuration not stated), the inhibition is 2.25%.
For the compound `Cc1cccc(N(C(=O)c2nsc(Cl)c2Cl)C(C(=O)NC2CCCC2)c2ccc(O)cc2)c1` (configuration not stated), the inhibition is -12.7%.
With `Cc1ccc(C)c(N(C(=O)c2nsc(Cl)c2Cl)C(C(=O)NC2CCCC2)c2ccc(O)cc2)c1` (configuration not stated) the figure was -2.81%.
With `C=CCc1c(C)nn(CC(=O)O)c1-c1ccccc1`, the inhibition is -6.59%.
Turning to `COc1ccc(S(=O)(=O)N2CCC(C(=O)NC(c3nc4ccccc4[nH]3)C(C)C)CC2)cc1` (configuration not stated), the inhibition was -6.28%.
With `O=C(Nc1cc(S(=O)(=O)N2CCOCC2)ccc1N1CCCC1)C1COc2ccccc2O1` (configuration not stated), the inhibition was -4.41%.
For `COC(=O)/C(=C1/Oc2ccc(C)cc2S1)C(F)(F)F`, the inhibition is 4.4%.
Consider `COC(=O)/C(=C1/Oc2ccc(C(C)(C)C)cc2S1)C(F)(F)F`, for which the inhibition is -1.9%.
Then `O=S(=O)(c1ccc(Cl)c(NC(=S)Nc2cccc(O)c2)c1)N1CCOCC1`, with 1.85%; and `CC12CCC(=O)N1C(C(=O)N1CCN(S(=O)(=O)c3cccc(C(F)(F)F)c3)CC1)CS2` (configuration not stated), with 2.29%; and `O=C(Nc1nc2ccc(Cl)cc2s1)C1CC1`, with 7.91%.
As to `CC1CC1C(=O)Nc1nc2ccc(Cl)cc2s1` (configuration not stated), the inhibition is 16.9%.
For the compound `O=C(Cc1nnc(NC(=O)Nc2ccc(F)cc2)s1)NCc1ccccc1`, the inhibition was -2.08%.
`COc1ccc(N2C(=O)CCC2=O)cc1`: the inhibition was -16.1%.
Take `CCOc1ccc(C(=O)NNC(=O)CN2C(=O)C3CC=CCC3C2=O)cc1OC` (configuration not stated): the inhibition is 3.32%.
`CN(C(=O)COC(=O)c1cc(NS(=O)(=O)c2cc([N+](=O)[O-])ccc2Cl)ccc1O)C1CCCCC1`: the inhibition was 0.85%.
Consider `CN(C(=O)COC(=O)c1ccc(Cl)cc1N)C1CCCCC1`, for which the inhibition was -0.1%.
Take `CCN(C(=O)COC(=O)CNC(=O)c1sc2ccccc2c1Cl)C1CCCCC1`: the inhibition is 39.4%.
Consider `CC1CCCC(NC(=O)COC(=O)c2sc3ccccc3c2Cl)C1C` (configuration not stated), for which the inhibition is -11.1%.
Take `C=CCn1c(N)c(C(=O)N2CCOCC2)sc1=S`: the inhibition is -5.77%.
With `c1ccc(CCNc2ncnc3sccc23)nc1` the figure was -8.28%.

The values are drawn from PubChem BioAssay AID449762 (Southern Research Specialized Biocontainment Screening …, 2010).
